# PubChem BioAssay (NCATS)
# Records with an inconclusive call do not appear. Entries that show only a call come without a potency. Values without a mark were called inactive. The source made the active and inactive calls. Calls come from the whole dose curve; as a rule, active = well fitted inhibition curve with a large enough effect; inconclusive = small, poorly fitted or top-dose-only effect; inactive = flat fitted curve, though single readings scatter.
# Experiments:
# [1] = qHTS profiling for inhibitors of Plasmodium falciparum proliferation (AID 504749); note: nearly all actives have a fitted effect of over 60% in size; settings: P. falciparum in erythrocytes, SYBR Green DNA, 72 h
# How it was run: (§1)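 Three-day growth assay of blood-stage parasites in erythrocytes (0.3% parasitemia, 2.5% hematocrit) at 37 C, 5% CO2, quantified by SYBR Green DNA staining after overnight detergent lysis.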
# 3D7 = assay: as above; settings: P. falciparum in erythrocytes, SYBR Green DNA, 72 h; series mostly up to 28.7 µM
# How it was run: as §1
# 7G8 = assay: as above; settings: P. falciparum in erythrocytes, SYBR Green DNA, 72 h; series mostly up to 28.7 µM
# How it was run: as §1
# AA1029 = assay: as above; settings: P. falciparum in erythrocytes, SYBR Green DNA, 72 h; series mostly up to 28.7 µM
# How it was run: as §1
# AS120 = assay: as above; settings: P. falciparum in erythrocytes, SYBR Green DNA, 72 h; series mostly up to 28.7 µM
# How it was run: as §1
# ATS189 = assay: as above; settings: P. falciparum in erythrocytes, SYBR Green DNA, 72 h; series mostly up to 28.7 µM
# How it was run: as §1
# C2A = assay: as above; settings: P. falciparum in erythrocytes, SYBR Green DNA, 72 h; series mostly up to 28.7 µM
# How it was run: as §1
# CP185 = assay: as above; settings: P. falciparum in erythrocytes, SYBR Green DNA, 72 h; series mostly up to 28.7 µM
# How it was run: as §1
# CP191 = assay: as above; settings: P. falciparum in erythrocytes, SYBR Green DNA, 72 h; series mostly up to 28.7 µM
# How it was run: as §1
# CP192 = assay: as above; settings: P. falciparum in erythrocytes, SYBR Green DNA, 72 h; series mostly up to 28.7 µM
# How it was run: as §1
# CP194 = assay: as above; settings: P. falciparum in erythrocytes, SYBR Green DNA, 72 h; series mostly up to 28.7 µM
# How it was run: as §1
# CP201 = assay: as above; settings: P. falciparum in erythrocytes, SYBR Green DNA, 72 h; series mostly up to 28.7 µM
# How it was run: as §1
# CP203 = assay: as above; settings: P. falciparum in erythrocytes, SYBR Green DNA, 72 h; series mostly up to 28.7 µM
# How it was run: as §1
# CP211 = assay: as above; settings: P. falciparum in erythrocytes, SYBR Green DNA, 72 h; series mostly up to 28.7 µM
# How it was run: as §1
# CP215 = assay: as above; settings: P. falciparum in erythrocytes, SYBR Green DNA, 72 h; series mostly up to 28.7 µM
# How it was run: as §1
# CP217 = assay: as above; settings: P. falciparum in erythrocytes, SYBR Green DNA, 72 h; series mostly up to 28.7 µM
# How it was run: as §1
# CP237 = assay: as above; settings: P. falciparum in erythrocytes, SYBR Green DNA, 72 h; series mostly up to 28.7 µM
# How it was run: as §1
# CP238 = assay: as above; settings: P. falciparum in erythrocytes, SYBR Green DNA, 72 h; series mostly up to 28.7 µM
# How it was run: as §1
# CP247 = assay: as above; settings: P. falciparum in erythrocytes, SYBR Green DNA, 72 h; series mostly up to 28.7 µM
# How it was run: as §1
# ATS95 = assay: as above; settings: P. falciparum in erythrocytes, SYBR Green DNA, 72 h; series mostly up to 28.7 µM
# How it was run: as §1
# [2] = at 28.7 µM (top of the series), parasite line A
# [3] = at 28.7 µM (top of the series), parasite line B
# Potency is the fitted concentration of half-maximal effect.
smiles,measurement,setting,value
COc1ccc(/C=C/C(=O)O)cc1,"activity, negative = inhibition",[1]; [2],8.39%
same,"activity, negative = inhibition",[1]; [3],-2.19%
same,Potency,3D7,inactive
same,Potency,7G8,inactive
same,Potency,AA1029,inactive
same,Potency,AS120,inactive
same,Potency,ATS189,inactive
same,Potency,C2A,inactive
same,Potency,CP185,inactive
same,Potency,CP191,inactive
same,Potency,CP192,inactive
same,Potency,CP194,inactive
same,Potency,CP201,inactive
same,Potency,CP203,inactive
same,Potency,CP211,inactive
same,Potency,CP215,inactive
same,Potency,CP217,inactive
same,Potency,CP237,inactive
same,Potency,CP238,inactive
same,Potency,CP247,inactive
Nc1ncnc2c1ncn2[C@H]1CC[C@@H](CO)O1,"activity, negative = inhibition",[1]; [2],5.25%
same,"activity, negative = inhibition",[1]; [3],9.47%
same,Potency,3D7,inactive
same,Potency,7G8,inactive
same,Potency,AA1029,inactive
same,Potency,AS120,inactive
same,Potency,ATS189,inactive
same,Potency,ATS95,inactive
same,Potency,C2A,inactive
same,Potency,CP185,inactive
same,Potency,CP191,inactive
same,Potency,CP192,inactive
same,Potency,CP194,inactive
same,Potency,CP201,inactive
same,Potency,CP211,inactive
same,Potency,CP215,inactive
same,Potency,CP217,inactive
same,Potency,CP237,inactive
same,Potency,CP238,inactive
same,Potency,CP247,inactive
O=[N+]([O-])c1c(Cl)cccc1-c1c[nH]cc1Cl,"activity, negative = inhibition",[1]; [2],-12.9%
same,"activity, negative = inhibition",[1]; [3],-18.4%
same,Potency,3D7,inactive
same,Potency,AA1029,inactive
same,Potency,AS120,inactive
same,Potency,ATS189,inactive
same,Potency,ATS95,inactive
same,Potency,C2A,inactive
same,Potency,CP185,inactive
same,Potency,CP191,inactive
same,Potency,CP192,inactive
same,Potency,CP194,inactive
same,Potency,CP201,inactive
same,Potency,CP203,inactive
same,Potency,CP211,inactive
same,Potency,CP215,inactive
same,Potency,CP217,inactive
same,Potency,CP237,inactive
same,Potency,CP238,inactive
same,Potency,CP247,inactive
N#Cc1ccc2c(c1)N(CCCN1CCC(O)CC1)c1ccccc1S2,"activity, negative = inhibition",[1]; [2],-11.2%
same,"activity, negative = inhibition",[1]; [3],-26.8%
same,Potency,3D7,inactive
same,Potency,7G8,12.6 µM (active)
same,Potency,AA1029,11.2 µM (active)
same,Potency,C2A,inactive
same,Potency,CP192,inactive
same,Potency,CP217,inactive
CCOC(=O)C1=C(COCCN)NC(C)=C(C(=O)OC)C1c1ccccc1Cl (stereo not given),"activity, negative = inhibition",[1]; [2],-0.523%
same,"activity, negative = inhibition",[1]; [3],-8.98%
same,Potency,3D7,inactive
same,Potency,7G8,11.2 µM (active)
same,Potency,AA1029,inactive
same,Potency,AS120,inactive
same,Potency,ATS95,inactive
same,Potency,C2A,inactive
same,Potency,CP185,inactive
same,Potency,CP191,inactive
same,Potency,CP192,inactive
same,Potency,CP201,inactive
same,Potency,CP203,inactive
same,Potency,CP211,inactive
same,Potency,CP215,inactive
same,Potency,CP217,inactive
same,Potency,CP238,inactive
same,Potency,CP247,inactive
C(=C\c1ccncc1)/c1ccccc1,"activity, negative = inhibition",[1]; [2],-2.95%
same,"activity, negative = inhibition",[1]; [3],-9.52%
same,Potency,3D7,inactive
same,Potency,7G8,12.6 µM (active)
same,Potency,AA1029,inactive
same,Potency,AS120,inactive
same,Potency,ATS189,inactive
same,Potency,ATS95,inactive
same,Potency,C2A,inactive
same,Potency,CP185,inactive
same,Potency,CP191,inactive
same,Potency,CP192,inactive
same,Potency,CP194,inactive
same,Potency,CP201,inactive
same,Potency,CP211,inactive
same,Potency,CP215,inactive
same,Potency,CP217,inactive
same,Potency,CP237,inactive
same,Potency,CP238,inactive
same,Potency,CP247,inactive
COc1ccc(-c2noc(CC(=O)O)c2-c2ccc(OC)cc2)cc1,"activity, negative = inhibition",[1]; [2],5.47%
same,"activity, negative = inhibition",[1]; [3],9.58%
same,Potency,3D7,inactive
same,Potency,7G8,inactive
same,Potency,AA1029,inactive
same,Potency,AS120,inactive
same,Potency,ATS189,inactive
same,Potency,ATS95,inactive
same,Potency,C2A,inactive
same,Potency,CP185,inactive
same,Potency,CP191,inactive
same,Potency,CP192,inactive
same,Potency,CP194,inactive
same,Potency,CP201,inactive
same,Potency,CP211,inactive
same,Potency,CP215,inactive
same,Potency,CP217,inactive
same,Potency,CP237,inactive
same,Potency,CP238,inactive
same,Potency,CP247,inactive
Cc1cc(=O)c(C(=O)N[C@@H](C(=O)N[C@@H]2C(=O)N3C(C(=O)O)=C(CSc4nnnn4C)CS[C@H]23)c2ccc(O)cc2)c[nH]1,"activity, negative = inhibition",[1]; [2],5.19%
same,"activity, negative = inhibition",[1]; [3],9.95%
same,Potency,3D7,inactive
same,Potency,7G8,inactive
same,Potency,AA1029,inactive
same,Potency,AS120,inactive
same,Potency,ATS189,inactive
same,Potency,ATS95,inactive
same,Potency,C2A,inactive
same,Potency,CP185,inactive
same,Potency,CP191,inactive
same,Potency,CP192,inactive
same,Potency,CP194,inactive
same,Potency,CP201,inactive
same,Potency,CP211,inactive
same,Potency,CP215,inactive
same,Potency,CP217,inactive
same,Potency,CP237,inactive
same,Potency,CP238,inactive
same,Potency,CP247,inactive
O=C1NCCN1c1ncc([N+](=O)[O-])s1,"activity, negative = inhibition","[1]; at 12.8 µM (top of the series), parasite line A",-20%
same,"activity, negative = inhibition","[1]; at 12.8 µM (top of the series), parasite line B",-14.4%
same,Potency,3D7,inactive
same,Potency,7G8,inactive
same,Potency,AA1029,inactive
same,Potency,AS120,inactive
same,Potency,ATS189,inactive
same,Potency,ATS95,inactive
same,Potency,C2A,inactive
same,Potency,CP185,inactive
same,Potency,CP191,inactive
same,Potency,CP192,inactive
same,Potency,CP194,inactive
same,Potency,CP203,inactive
same,Potency,CP211,inactive
same,Potency,CP215,inactive
same,Potency,CP217,inactive
same,Potency,CP237,inactive
same,Potency,CP238,inactive
same,Potency,CP247,inactive
CC(C)(C)c1ccc2c(S(=O)(=O)O)c(C(C)(C)C)ccc2c1,"activity, negative = inhibition",[1]; [2],16.3%
same,"activity, negative = inhibition",[1]; [3],12.2%
same,Potency,3D7,inactive
same,Potency,7G8,inactive
same,Potency,AA1029,inactive
same,Potency,AS120,inactive
same,Potency,ATS189,inactive
same,Potency,ATS95,inactive
same,Potency,C2A,inactive
same,Potency,CP185,inactive
same,Potency,CP191,inactive
same,Potency,CP192,inactive
same,Potency,CP194,inactive
same,Potency,CP201,inactive
same,Potency,CP211,inactive
same,Potency,CP215,inactive
same,Potency,CP217,inactive
same,Potency,CP237,inactive
same,Potency,CP238,inactive
same,Potency,CP247,inactive
COc1ccc(C(=O)c2ccc(C)cc2)c(O)c1,"activity, negative = inhibition",[1]; [2],16.1%
same,"activity, negative = inhibition",[1]; [3],14.8%
same,Potency,3D7,inactive
same,Potency,7G8,inactive
same,Potency,AA1029,inactive
same,Potency,AS120,inactive
same,Potency,ATS189,inactive
same,Potency,ATS95,inactive
same,Potency,C2A,inactive
same,Potency,CP185,inactive
same,Potency,CP191,inactive
same,Potency,CP192,inactive
same,Potency,CP194,inactive
same,Potency,CP201,inactive
same,Potency,CP215,inactive
same,Potency,CP217,inactive
same,Potency,CP237,inactive
same,Potency,CP238,inactive
same,Potency,CP247,inactive
O=C(OCc1ccccc1)c1ccc(O)cc1,"activity, negative = inhibition",[1]; [2],10.7%
same,"activity, negative = inhibition",[1]; [3],11.3%
same,Potency,3D7,inactive
same,Potency,AA1029,inactive
same,Potency,AS120,inactive
same,Potency,ATS189,inactive
same,Potency,ATS95,inactive
same,Potency,C2A,inactive
same,Potency,CP185,inactive
same,Potency,CP191,inactive
same,Potency,CP192,inactive
same,Potency,CP194,inactive
same,Potency,CP201,inactive
same,Potency,CP203,inactive
same,Potency,CP211,inactive
same,Potency,CP215,inactive
same,Potency,CP217,inactive
same,Potency,CP237,inactive
same,Potency,CP238,inactive
same,Potency,CP247,inactive
